{"source": "PubChem BioAssay (EPA / NIEHS)", "note": "Records with an inconclusive call do not appear. The source made the active and inactive calls. Rule for the calls: active = hit-call score of the fitted dose curve at least 0.9, where 1 is the maximum; inconclusive = response in the unintended direction; inactive = score below 0.9.", "data": [{"assay": "Tanguay_ZF_120hpf_PE_legacy: (Legacy) Oregon State University Tanguay Lab 120 Hour Post-fertilization zebrafish Assay for Pericardial Edema (AID 2283640);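 for AC50: potency for increased incidence of pericardial edema versus DMSO baseline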", "procedure,_shortened": "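Zebrafish larvae are exposed from early development to 120 hpf at 28C, with 0.64% DMSO final. Each surviving larva receives a yes/no pericardial edema call by brightfield imaging, analysed relative to the DMSO baseline.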", "values": [{"compound": "Oc1cc(Cl)c(Cl)cc1Cl", "outcome": "inactive"}, {"compound": "Oc1c(Cl)cc(Cl)cc1Cl", "outcome": "inactive"}, {"compound": "O=C(N[C@H]1CN2CCC1CC2)c1ccc2c(c1)OCCO2", "outcome": "inactive"}, {"compound": "Clc1cccc(Cl)c1", "outcome": "inactive"}, {"compound": "N#Cc1cccnc1", "outcome": "inactive"}, {"compound": "CC(C)O.CC(C)O.OCCN(CCO)CCO.OCCN(CCO)CCO.[Ti]", "outcome": "inactive"}, {"compound": "OCCN(CCO)CCO", "outcome": "inactive"}, {"compound": "O=C(O)C1(c2ccc3c(c2)OC[C@H](Cc2ccc(-c4ccccc4)cc2)[C@H]3O)CCCC1", "outcome": "inactive"}, {"compound": "CN(C)C(=S)S", "AC50": "3.42 µM (active)"}, {"compound": "Cc1cc(C)cc(C)c1", "outcome": "inactive"}, {"compound": "Clc1cccc(Cl)c1Cl", "outcome": "inactive"}, {"compound": "CC(C)(C)c1ccccc1O", "outcome": "inactive"}, {"compound": "CCCCCCCCCCCCc1cccc(S(=O)(=O)O)c1", "outcome": "inactive"}]}, {"assay": "Tanguay_ZF_120hpf_SOMI_legacy: (Legacy) Oregon State University Tanguay Lab 120 Hour Post-fertilization zebrafish Assay for Somite Malformation (AID 2283647)", "procedure,_shortened": "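Somitogenesis defects are recorded as binary calls in whole larvae at 120 hpf after continuous static chemical exposure starting at 6 hpf in dechorionated 5D embryos. DMSO serves as negative control and baseline.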", "values": [{"compound": "Oc1cc(Cl)c(Cl)cc1Cl", "outcome": "inactive"}, {"compound": "Oc1c(Cl)cc(Cl)cc1Cl", "outcome": "inactive"}, {"compound": "O=C(N[C@H]1CN2CCC1CC2)c1ccc2c(c1)OCCO2", "outcome": "inactive"}, {"compound": "Clc1cccc(Cl)c1", "outcome": "inactive"}, {"compound": "N#Cc1cccnc1", "outcome": "inactive"}, {"compound": "CC(C)O.CC(C)O.OCCN(CCO)CCO.OCCN(CCO)CCO.[Ti]", "outcome": "inactive"}, {"compound": "OCCN(CCO)CCO", "outcome": "inactive"}, {"compound": "O=C(O)C1(c2ccc3c(c2)OC[C@H](Cc2ccc(-c4ccccc4)cc2)[C@H]3O)CCCC1", "outcome": "inactive"}, {"compound": "CN(C)C(=S)S", "outcome": "inactive"}, {"compound": "Clc1cccc(Cl)c1Cl", "outcome": "inactive"}, {"compound": "CC(C)(C)c1ccccc1O", "outcome": "inactive"}, {"compound": "CCCCCCCCCCCCc1cccc(S(=O)(=O)O)c1", "outcome": "inactive"}]}]}
